In the library only some 6% were active in any assay of this set; here they are far more common.
D1 ag: Allosteric Agonists of the Human D1 Dopamine Receptor: qHTS. D(1A) dopamine receptor (Homo sapiens), P21728. HEK293 T-REx D1 cells, calcium flux, agonist mode. activation, % at 2 µM. 360,000 compounds, 1% hits; in the data active = activation above about 30%
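Agonism was scored from calcium flux recorded over 180 s (1 read/s) after pintool compound addition, following a 10-cycle baseline. Cells were inducible force-coupled HEK293 TREx D1, plated overnight at 30 C and loaded with no-wash calcium dye.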
D1 potentiator: Potentiators of Human D1 Dopamine Receptor: qHTS; D(1A) dopamine receptor (Homo sapiens), P21728; HEK293 TREx D1 cells, calcium flux, dopamine EC20 potentiation; potentiation, % at 10 µM; 360,000 compounds, 0.036% hits; AID 504651, 2011; in the data active = potentiation above about 30%
D3 ag: qHTS of D3 Dopamine Receptor Agonist: qHTS; D(3) dopamine receptor (Homo sapiens), P35462; D3R DiscoveRx beta-arrestin cells, luminescence, 90 min; max activation, %; 410,000 compounds, 0.58% hits; in the data active = max activation above about 30%
Target sequence (P35462 whole entry, looked up): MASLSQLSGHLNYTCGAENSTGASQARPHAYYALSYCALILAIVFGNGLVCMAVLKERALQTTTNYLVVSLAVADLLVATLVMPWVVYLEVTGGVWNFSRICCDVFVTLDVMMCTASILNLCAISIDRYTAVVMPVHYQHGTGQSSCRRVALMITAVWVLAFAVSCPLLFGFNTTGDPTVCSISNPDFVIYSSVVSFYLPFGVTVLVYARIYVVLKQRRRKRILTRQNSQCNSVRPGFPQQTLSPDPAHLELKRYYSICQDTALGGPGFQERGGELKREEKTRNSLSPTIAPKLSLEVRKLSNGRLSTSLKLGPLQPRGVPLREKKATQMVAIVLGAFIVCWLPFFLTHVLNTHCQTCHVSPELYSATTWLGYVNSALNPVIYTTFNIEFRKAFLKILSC
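Agonist mode: compounds and dopamine controls were applied to plated cells for 90 min at 37 degrees C after an overnight attachment at 1500 cells/well. Luminescent read-out followed 30 - 60 minutes at room temperature with DiscoveRx detection reagent.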
D3 antag: qHTS of D3 Dopamine Receptor Antagonist: qHTS | AID 652054, 2013 | max response, negative = inhibition, % | 360,000 compounds, 2.5% hits | D(3) dopamine receptor (Homo sapiens), P35462 | D3R cells, DiscoveRx beta-arrestin luminescence, antagonist mode; active compounds read low; in the data active = max response below about -50%; inconclusive = no clear call, values can overlap the other calls
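Cells plated overnight at 1500 cells/well, then exposed to library compounds with dopamine controls for 90 minutes at 37 degrees C. DiscoveRx reagent added for 30–60 minutes at room temperature; luminescence read, quantitative HTS format.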
D1 antag: Antagonist of Human D 1 Dopamine Receptor: qHTS; D(1A) dopamine receptor (Homo sapiens), P21728; HEK293 TREx D1 cells, calcium flux, dopamine EC80; active compounds read low; activity change, negative = inhibition, % at 10 µM; 360,000 compounds, 3.2% hits; in the data active = activity change below about -30%
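Using tetracycline-induced force-coupled D1 Hek293 cells and a calcium dye, signals were followed for 180 s after compound, then for 180 s after EC80 dopamine, to detect inhibitors.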
Each line names hits and unclear results; the compound was inactive in the other large screens; ! = a repeat was not active.

COc1ccc(C(=O)C2CCN(CC(=O)NCc3ccccc3)CC2)cc1	D3 antag -51.6
COc1cc(C2c3c(-c4cc(C)ccc4O)n[nH]c3C(=O)N2CCCO)ccc1OCCC(C)C (configuration not stated)	none (no result: D3 antag)
CN(C)c1ccc(C(=O)/C=C/c2ccc(Br)cc2)cc1	D1 antag -33.1
Cc1ccc(NC(=O)Cn2c(=O)n(Cc3ccco3)c(=O)c3sc4ccccc4c32)cc1C	none (no result: D3 antag)
CN(C)c1ccc(CNC(=O)CCn2c(=O)c3cccn3c3ccc(F)cc32)cc1	D1 antag -30 (no result: D3 antag)
Cc1cccc(N2C(=O)C(CC(=O)Nc3ccc(F)cc3)N(C3CCCC3)C2=O)c1 (configuration not stated)	none (no result: D3 antag)
O=C1CCN2C=Nc3cccc4ccc1c2c34	D1 ag 170
Cc1ccccc1OCCCCn1nnc2sc3c(c2c1=O)CCC(C)C3 (configuration not stated)	none (no result: D3 antag)
Cc1cc2c(OCC(O)CN3CCCCC3)cccc2[nH]1 (configuration not stated)	none
Cc1cc2cc3c(=O)[nH]c(=O)cc-3n(CC(O)C(O)C(O)CO)c2cc1C (configuration not stated)	D3 antag -97.3 (no result: D1 ag, D1 potentiator, D1 antag)
Cc1sc(NC(=O)c2sc3nc4c(C)cccc4cc3c2N)c(C#N)c1C	D1 ag 55
CCOC(=O)c1cccc(NC(=O)c2nn(-c3ccc(OC)cc3)c(=O)c3c2c2ccccc2n3C)c1	none (no result: D3 antag)
O=C(/C=C/c1ccc2c(c1)OCO2)NCCSCc1ccc(Cl)cc1Cl	none
CCN(CC)S(=O)(=O)c1cccc(-c2nnc(SCc3nnc(-c4ccccc4)o3)n2C)c1	D3 antag -50
COc1cccc(-c2cc(C(=O)NCCc3ccc(C)cc3)[nH]n2)c1	D1 antag -70.3 (no result: D3 antag)
O=C(NCCc1ccccc1)C1CCN(S(=O)(=O)c2cccc3nsnc23)CC1	none
COc1cccc(-n2ccnc2SCC(=O)Nc2cccc3ccccc23)c1	none (no result: D3 antag)
C/C(=N\Nc1ccc(C#N)cc1[N+](=O)[O-])c1ccc(O)cc1	D1 antag -43.1
O=C(Nc1nc(-c2ccccc2Cl)cs1)c1cccnc1	D1 antag -41
Cc1ccc2oc(C(=O)Nc3sc4c(c3C(=O)NCc3ccccc3)CCCC4)cc(=O)c2c1	none (no result: D3 antag)
COC(=O)CN1C(=O)CSc2ccc(S(=O)(=O)Nc3c(C)cc(C)cc3C)cc21	none (no result: D3 antag)
CCC(=O)N1c2ccc(S(=O)(=O)CCC(=O)N3CCN(c4ccc(F)cc4)CC3)cc2CC1C (configuration not stated)	none (no result: D3 antag)
C=C(CN(C)C)C(=O)c1ccc(OC2OC(COC(C)=O)C(OC(C)=O)C(OC(C)=O)C2OC(C)=O)cc1 (configuration not stated)	D3 antag -82 (no result: D1 ag, D1 potentiator, D1 antag)
CNC(=O)c1[nH]cnc1C(=O)N[C@@H](C)C(=O)OCc1ccccc1	D3 ag 35, D1 antag -34
COc1ccc(C(=O)c2sc3nc(-c4ccccc4)ccc3c2N)cc1	D1 ag 158
CCN(CCNCC(O)COc1ccccc1C(C)C)c1cccc(C)c1 (configuration not stated)	D1 ag 56
CN(C)c1ccc(CNC(=O)c2ccc3c(c2)N(C)C(=O)C2CCCCN32)cc1 (configuration not stated)	none (no result: D3 antag)
COc1cc(C2NC(=O)C(C#N)=C(S)N2c2ccccc2)ccc1OC(C)C (configuration not stated)	D3 antag -67
COc1ccc(NC(=O)c2sc3nc(C)c(C(=O)Nc4ccc(C)cc4C)c(-c4cccs4)c3c2N)cc1	none (no result: D3 antag)
OC(CNC1CCCC1)COc1ccccc1Br (configuration not stated)	D1 antag -36
CC(C)(C)OC(=O)NCCCCCc1cn([C@@H](CO)C(=O)NCCCCCCCCCCC(=O)N2CCN(C(=O)OC(C)(C)C)CC2)nn1	D3 ag 58
CCOC(=O)c1c(C)[nH]c(C)c1C(=O)COC(=O)c1cc(OC)c(OC)cc1OC	D1 antag -31.7
COc1ccc(F)cc1S(=O)(=O)NCCc1csc2nc(-c3cccc(C)c3)nn12	none (no result: D3 antag, D1 antag)
O=NN(CCCl)C(=O)NC1CCCCC1	none (no result: D1 ag, D1 potentiator, D3 antag, D1 antag)
O=S(=O)(NCCc1ccc(Cl)cc1)c1ccc(N2CCCCS2(=O)=O)cc1	D1 antag -34.8 (no result: D3 antag)
Cc1c(O)ccc2c3c(c(=O)oc12)CCCC3	none
CC(=O)Nc1sc2c(c1CN1CCCC1)CCCC2	none
Cc1ccc(-c2nn3c(=O)cc(CN4CCN(C(=O)c5ccc(C(C)(C)C)cc5)CC4)nc3s2)cc1	none (no result: D3 antag)
CCC(C)(C)NS(=O)(=O)c1cc(-c2cc(C)no2)ccc1C	none (no result: D3 antag)
CCN1CCN(c2cc(SC(C)C)nc(-c3ccc(OC)cc3)n2)CC1	D3 antag -65
Cc1ccc(S(=O)(=O)N2CCCCC2)cc1NC(=O)C1CCC1	D1 antag -33.6 (no result: D1 potentiator)
CCCCOC(=O)c1ccc(Nc2nc3ccc(C)cc3n3cnnc23)cc1	none (no result: D3 antag)
O=C1/C(=C\c2cc(Cl)c(O)c(Cl)c2)SC(=S)N1Cc1ccccc1	D1 ag 412.5, D1 antag -85.4
Cn1nnnc1SCCCNCc1ccc(-c2cccc(Cl)c2)o1	D1 ag 100, D1 antag -57 (no result: D3 antag)
CCOc1ccc(N=C(C)Nc2ccc(OCC)cc2)cc1	none (no result: D1 ag, D1 potentiator, D3 antag, D1 antag)
COC(=O)c1sc(NC(=S)NC(=O)c2ccccc2C)nc1C	D1 ag 92
COc1ccc(C(CNC(=O)C(C)Oc2ccc(Br)cc2)N2CCOCC2)cc1 (configuration not stated)	D3 antag -69.4
COc1cccc(-n2c(C)nc3c(cnn3-c3ccc(C)c(C)c3)c2=O)c1	D1 antag -48.4 (no result: D3 antag)
CCC(=O)Nc1ccc(N2CCN(C(=O)c3cccs3)CC2)cc1	none
CNC(=O)COc1ccc(Nc2nnc(-c3ccc(C)c(S(=O)(=O)NC(C)(C)C)c3)c3ccccc23)cc1	D1 antag -31.5 (no result: D3 antag)
CN(C)c1ccc(C(=O)/C=C/c2ccccc2)cc1	none
CCOC(=O)c1ccc(NC(=O)Nc2ccc(Cl)cn2)cc1	D1 antag -33
COc1ccccc1N1CCN(C(=O)CCS(=O)(=O)c2cc(Br)cc3c2N(C(=O)C2CC2)CC3)CC1	none (no result: D3 antag)
CCN(CC)CCn1c2c(c(SCC(=O)Nc3cccc(C(F)(F)F)c3)nc1=O)CCC2	D1 ag 48 (no result: D3 antag, D1 antag)
O=C(CCS(=O)(=O)c1cccc2nonc12)Nc1ccc(F)cc1F	none (no result: D3 antag)
O=C1NC[C@@H](CCCCN2C[C@H](Cc3ccccc3)N(Cc3ccccc3)C(=O)C2=O)N(CC2CCCCC2)C1=O	none (no result: D1 ag, D1 potentiator, D1 antag)
CC(Oc1ccc(Cl)cc1Cl)C(=O)Nc1ccc(N2CCN(C)CC2)cc1 (configuration not stated)	D1 antag -60.0
Cn1c2cc(Br)sc2c2cnn(Cc3c(F)cccc3Cl)c(=O)c21	D1 antag -94 (no result: D3 ag, D3 antag)
CCN=C1S/C(=C\c2cn(C(C)=O)nc2-c2ccccc2)C(=O)N1CC	D3 ag 64.0
CCn1c(=O)cc(SCC(=O)NCCCN2CCC(C)CC2)c2ccccc21	none
N#Cc1c(F)cccc1N1CCN(Cc2ccc3c(c2)OCO3)CC1	D3 antag -91.0, D1 antag -37.1 (no result: D1 potentiator)
